# Inconclusive results are not listed. Activity calls are given as the source filed them. The calls were made as follows, unless noted: active = hit-call score of the fitted dose curve at least 0.9, where 1 is the maximum; inconclusive = response in the unintended direction; inactive = score below 0.9.
# What was measured:
# [1] = CCTE_Shafer_MEA_dev_firing_rate_mean: CCTE's Neural Network Formation Assay for Mean Firing Rate, Shafer Lab (AID 2284031; active = hit-call score of the fitted dose curve at least 0.9, where 1 is the maximum; inactive = score below 0.9;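 also: AUC of well mean spike rate recorded on DIV 5 7 9 and 12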;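 as to AC50: curve fitted for loss of firing so AC50 reflects decreased mean firing rate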)
# Summary of the method: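 Developing rat cortical networks on MEA plates undergo 12-day compound exposure. Firing frequency, averaged across active electrodes, is integrated as area under the curve over four recording days, referenced to DMSO.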
# [2] = CCTE_Shafer_MEA_dev_per_burst_spike_percent: CCTE's Neural Network Formation Assay for Percent of Spikes in a Burst, Shafer Lab (AID 2284032; active = hit-call score of the fitted dose curve at least 0.9, where 1 is the maximum; inactive = score below 0.9;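 as to AC50: fitted as a decrease in burst spike percentage below DMSO baseline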)
# Summary of the method: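 Rat primary cortical neurons on 16-electrode MEA wells, dosed from plating day 0 for 12 days with renewal on DIV 5 and 9; spikes-in-bursts percentage averaged over bursting electrodes, collapsed as AUC across days 5, 7, 9, 12; loss direction versus DMSO.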
# [3] = CCTE_Shafer_MEA_dev_active_electrodes_number: CCTE's Neural Network Formation Assay for Number of Active Electrodes, Shafer Lab (AID 2284040);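 as to AC50: potency for loss of active electrodes versus DMSO so lower counts are hits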
# Summary of the method: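 Rat cortical primary cultures, 1.5 x 10^5 cells/well, PEI-coated MEA, laminin drop. Continuous exposure DIV 0–12; full media/compound change DIV 5, 9. Readout: electrodes with mean firing ≥5 spikes/min; AUC across days; loss vs DMSO.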
# [4] = CCTE_Deisenroth_AIME_384WELL_CTox_Active: Cytotoxicity Assessment (CTOX) in CCTE's 384-well Estrogen Receptor Transactivation Assay with AIME metabolic competence (metabolism positive), Deisenroth Lab (AID 2284037);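 also: chemicals first conditioned 2 h by alginate-bound induced rat liver S9 before cells; activity means signal loss indicating cell death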
# Summary of the method: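 VM7Luc4E2 breast cells received medium pre-incubated 2 h with chemical over alginate microspheres holding induced male Sprague Dawley rat liver S9; viability read 24 h later by protease-substrate fluorescence. Loss of signal, bidirectional fit, 0.002–200 uM.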
# [5] = molecular target: Estrogen receptor (Homo sapiens) (UniProt P03372); experiment: CCTE_Deisenroth_AIME_384WELL_LUC_Inactive: CCTE's 384-well Estrogen Receptor Transactivation Assay without AIME metabolic competence (ERTA luciferase; metabolism negative), Deisenroth Lab (AID 2284038);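 also: hits raise estrogen receptor luciferase signal so potencies reflect agonists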
# Estrogen receptor (Homo sapiens), sequence (P03372 whole entry, looked up): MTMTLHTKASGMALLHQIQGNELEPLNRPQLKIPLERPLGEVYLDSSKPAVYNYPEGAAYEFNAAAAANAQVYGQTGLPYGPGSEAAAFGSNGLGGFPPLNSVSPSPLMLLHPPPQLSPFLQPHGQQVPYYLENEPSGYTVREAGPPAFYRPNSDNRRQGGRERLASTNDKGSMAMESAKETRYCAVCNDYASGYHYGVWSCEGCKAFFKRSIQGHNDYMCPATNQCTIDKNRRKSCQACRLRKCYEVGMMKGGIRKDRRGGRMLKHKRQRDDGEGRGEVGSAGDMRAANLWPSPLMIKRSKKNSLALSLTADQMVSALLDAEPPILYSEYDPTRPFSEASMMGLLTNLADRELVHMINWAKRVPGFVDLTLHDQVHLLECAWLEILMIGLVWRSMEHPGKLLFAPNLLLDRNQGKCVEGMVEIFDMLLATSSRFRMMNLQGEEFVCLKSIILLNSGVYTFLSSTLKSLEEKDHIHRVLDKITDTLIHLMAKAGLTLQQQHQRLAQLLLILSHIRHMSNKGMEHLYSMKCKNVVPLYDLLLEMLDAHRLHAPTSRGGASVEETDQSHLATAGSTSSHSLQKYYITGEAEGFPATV
# Summary of the method: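 Chemicals (10-point series, 0.002 - 200 uM) were incubated 2 hours with alginate-water microsphere lids lacking S9, then the conditioned medium was transferred to VM7Luc4E2 breast cells for 24 hour. Luciferase induction was read by bioluminescence, fitted upward relative to 17beta-estradiol.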
# [6] = CCTE_Deisenroth_AIME_384WELL_CTox_Inactive: Cytotoxicity Assessment (CTOX) in CCTE's 384-well Estrogen Receptor Transactivation Assay without AIME metabolic competence (metabolism negative), Deisenroth Lab (AID 2284039);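 also: cell viability via live-cell protease substrate cleaved to fluorescent probe; cells exposed 24 h to medium preincubated 2 h with alginate-water beads without S9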
# Summary of the method: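 Metabolism-negative arm: chemicals (10-point, 0.002 - 200 uM) preincubated 2 h with alginate-water lids, medium moved onto VM7Luc4E2 cells for 24 h. Fluorescent live-cell protease readout; bidirectional curve fit.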
# [7] = molecular target: Estrogen receptor (Homo sapiens) (UniProt P03372); experiment: CCTE_Deisenroth_AIME_384WELL_LUC_Shift: CCTE's 384-well Estrogen Receptor Transactivation Assay with AIME metabolic competence data shift (ERTA luciferase; difference in metabolism positive and negative), Deisenroth Lab (AID 2284041; active = hit-call score of the fitted dose curve at least 0.9, where 1 is the maximum; inactive = score below 0.9;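 also: shift is response with S9 minus without S9 so positive means metabolism raised ER signal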)
# Summary of the method: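 Here, parent compounds undergo 2 h phase I metabolism by PB/BNF-induced rat S9 before 24 h transactivation in VM7Luc4E2 cells; the curve models S9-positive minus S9-negative response over a 10-point series.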
smiles,measurement,setting,value
COC(=O)C(F)(F)C(F)(F)C(F)(F)F,outcome,[1],inactive
same,outcome,[2],inactive
same,outcome,[3],inactive
O=CC(F)(F)C(F)(F)C(F)(F)F,outcome,[1],inactive
same,outcome,[2],inactive
same,outcome,[3],inactive
CCCCCCCCCCCCOC(=O)c1cc(O)c(O)c(O)c1,outcome,[4],inactive
same,outcome,[5],inactive
same,AC50,[6],128 µM (active)
same,outcome,[7],inactive
Cc1ccc(S(=O)(=O)O)cc1,outcome,[6],inactive
CC(C)[C@@H]1CC[C@@H](C)C[C@H]1O,outcome,[6],inactive
FCOC(C(F)(F)F)C(F)(F)F,outcome,[1],inactive
same,outcome,[2],inactive
same,outcome,[3],inactive
O=S(=O)(O)c1ccccc1,outcome,[4],inactive
Nc1ccn([C@@H]2O[C@H](CO)[C@@H](O)C2O)c(=O)n1 (stereo partly drawn),AC50,[1],0.471 µM (active)
same,AC50,[2],0.341 µM (active)
same,AC50,[3],0.472 µM (active)
O=C(OC(=O)C(F)(F)C(F)(F)F)C(F)(F)C(F)(F)F,outcome,[1],inactive
same,outcome,[2],inactive
same,outcome,[3],inactive
CN(Cc1cnc2nc(N)nc(N)c2n1)c1ccc(C(=O)N[C@@H](CCC(=O)O)C(=O)O)cc1,AC50,[1],0.123 µM (active)
same,AC50,[2],0.0318 µM (active)
same,AC50,[3],0.0303 µM (active)
C=CC(F)(F)C(F)(F)C(F)(F)C(F)(F)F,outcome,[1],inactive
same,outcome,[2],inactive
same,outcome,[3],inactive
CC(C)c1c(C(=O)Nc2ccccc2)c(-c2ccccc2)c(-c2ccc(F)cc2)n1CC[C@@H](O)C[C@@H](O)CC(=O)O,AC50,[1],0.013 µM (active)
same,AC50,[2],0.00992 µM (active)
same,AC50,[3],0.00981 µM (active)
CCCCC(CC)C(=O)O (stereo not drawn),outcome,[4],inactive
same,outcome,[6],inactive
NC(=NCCCCCCN=C(N)/N=C(\N)Nc1ccc(Cl)cc1)/N=C(\N)Nc1ccc(Cl)cc1,AC50,[4],59.5 µM (active)
same,AC50,[6],46.8 µM (active)
same,outcome,[7],inactive
O=C(CC(=O)C(F)(F)C(F)(F)C(F)(F)F)c1cccs1,outcome,[1],inactive
same,AC50,[2],8.19 µM (active)
same,AC50,[3],8.83 µM (active)
Cc1[nH]nc2c1N=C(c1ccccc1Cl)c1cc([N+](=O)[O-])ccc1N2,AC50,[4],159 µM (active)
same,AC50,[6],138 µM (active)
c1cnc2c(c1)ccc1cccnc12,AC50,[4],30.9 µM (active)
same,AC50,[6],15.7 µM (active)
CC(O)COc1ccccc1 (stereo not drawn),outcome,[4],inactive
same,outcome,[6],inactive
O=C(O)C(F)(F)OC(F)(F)C(F)(F)OC(F)(F)C(F)(F)OC(F)(F)C(F)(F)C(F)(F)C(F)(F)F,outcome,[1],inactive
same,outcome,[2],inactive
same,outcome,[3],inactive

# Source: PubChem BioAssay (EPA / NIEHS)
